The values below come from PubChem BioAssay (EPA / NIEHS).

Each structure is given as a SMILES string. Results filed as inconclusive are left out. The source made the active and inactive calls. Rule for the calls, unless noted: active = hit-call score of the fitted dose curve at least 0.9, where 1 is the maximum; inconclusive = response in the unintended direction; inactive = score below 0.9.

In general, AC50 refers to the concentration giving half of the maximal activity seen.

The nature of assay [1]: TOX21_p53_BLA_p2_viability: Viability Assessment in the Tox21 HCT-116 p53 Agonism Beta-lactamase Assay, Phase 2 (AID 2283591).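 Note: actives lower the ATP signal meaning cytotoxicity.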 In outline:
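HCT116 p53-bla cells, 4000/well, dosed after 5 h plating (217-fold dilution of DMSO stocks) and incubated 16 h at 37C. Viability taken as cellular ATP by CellTiter-Glo luminescence after 30 min RT; signal loss marks cytotoxicity.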

The target of assay [2] is Cellular tumor antigen p53 (Homo sapiens) (UniProt P04637). Put plainly: TOX21_p53_BLA_p2_ratio: Tox21 HCT-116 p53 Agonism Beta-lactamase Assay, Ratio, Phase 2 (AID 2283592). In outline:
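An inducible beta-lactamase reporter in HCT116 cells signals p53 pathway activation. After 16 h chemical exposure at 37C, cells load CCF4-AM substrate for 2 h at room temperature; activity is the cleaved/uncleaved emission ratio relative to DMSO.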

A short description of assay [3]: TOX21_p53_BLA_p3_viability: Viability Assessment in the Tox21 HCT-116 p53 Agonism Beta-lactamase Assay, Phase 3 (AID 2283593).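 Note: cells exposed to compound for 16 h before reading.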 In outline: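 HCT116 cells, 4000/well, dosed 5 h after plating by pin transfer (217-fold dilution from DMSO stock) and incubated 16 h at 37C, 5% CO2. Viability read as ATP luminescence with CellTiter-Glo after 30 min at room temperature.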

Assay [4] has as its target Cellular tumor antigen p53 (Homo sapiens) (UniProt P04637). Put plainly: TOX21_p53_BLA_p3_ratio: Tox21 HCT-116 p53 Agonism Beta-lactamase Assay, Ratio, Phase 3 (AID 2283596). The essentials:
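HCT116 p53-bla cells (4000/well) given compound in DMSO (217-fold dilution) after 5 h, incubated 16 h at 37C. CCF4-AM substrate 2 h at room temperature; 460/530 nm emission ratio, gain fitted against DMSO.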

The nature of assay [5]: TOX21_p53_BLA_p4_viability: Viability Assessment in the Tox21 HCT-116 p53 Agonism Beta-lactamase Assay, Phase 4 (AID 2283597).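 Note: hits lower the luminescence signal meaning cytotoxicity.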 In outline: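 Compound exposure of HCT116 cells lasts 16 h at 37C, 5% CO2, with DMSO stocks diluted 217-fold. Cellular ATP is then quantified by CellTiter-Glo luminescence after 30 min at room temperature.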
Assay [6] addresses Cellular tumor antigen p53 (Homo sapiens) (UniProt P04637). Put plainly: TOX21_p53_BLA_p5_ratio: Tox21 HCT-116 p53 Agonism Beta-lactamase Assay, Ratio, Phase 5 (AID 2283599). The essentials: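 HCT-116 p53-bla cells (4000/well) plated 5 h, dosed with compound (217-fold DMSO dilution) for 16 h at 37 C; CCF4-AM substrate 2 h at room temperature. Activity is the 460/530 nm emission ratio (405 nm excitation), fitted in gain-of-signal direction versus DMSO.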

The target is the same in assay [7]. Put plainly: TOX21_p53_BLA_p4_ratio: Tox21 HCT-116 p53 Agonism Beta-lactamase Assay, Ratio, Phase 4 (AID 2283601). The essentials: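 HCT-116 p53 beta-lactamase reporter cells (4000/well) preincubated 5 h, then compound (217-fold dilution of DMSO stock) for 16 h at 37C. CCF4-AM substrate added 2 h at room temperature; 460/530 nm emission ratio fitted upward versus DMSO.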

A short description of assay [8]: TOX21_p53_BLA_p5_viability: Viability Assessment in the Tox21 HCT-116 p53 Agonism Beta-lactamase Assay, Phase 5 (AID 2283600). The essentials:
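Counter-readout for cytotoxicity: ATP-dependent luminescence from CellTiter-Glo, read in the beta-lactamase wells after 30 min at RT, following a 16 h compound exposure at 37C.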

Assay [9] in a line: CCTE_Harrill_HTTr_Viability_MCF7: CCTE's 6-hour Cell Viability Assessment for the High-Throughput Transcriptomics (HTTr) Platform, in MCF-7 cells cultured in DMEM + 10% fetal bovine serum, Harrill Lab (AID 2284010; active = hit-call score of the fitted dose curve at least 0.9, where 1 is the maximum; inactive = score below 0.9). In outline:
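MCF-7 cells in DMEM + 10% FBS, 384-well, exposed 6 h to an eight-point dilution series. Membrane integrity scored by high-content imaging of propidium iodide exclusion; bidirectional fit versus DMSO.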

A short description of assay [10]: CCTE_Harrill_HTTr_CellCount_MCF7: CCTE's Cell Proliferation Assessment for the High-Throughput Transcriptomics (HTTr) Platform, Harrill Lab (AID 2284012).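 Note: cells exposed to compound for six hours; intended direction is loss of nuclei count meaning fewer cells.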 The essentials: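 MCF7 cells exposed 6 hours to an eight-point dilution series; Hoechst-stained nuclei counted by high-content imaging. Bidirectional curve fitting against DMSO baseline.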

Sequence of Cellular tumor antigen p53 (Homo sapiens) (P04637 whole entry, looked up): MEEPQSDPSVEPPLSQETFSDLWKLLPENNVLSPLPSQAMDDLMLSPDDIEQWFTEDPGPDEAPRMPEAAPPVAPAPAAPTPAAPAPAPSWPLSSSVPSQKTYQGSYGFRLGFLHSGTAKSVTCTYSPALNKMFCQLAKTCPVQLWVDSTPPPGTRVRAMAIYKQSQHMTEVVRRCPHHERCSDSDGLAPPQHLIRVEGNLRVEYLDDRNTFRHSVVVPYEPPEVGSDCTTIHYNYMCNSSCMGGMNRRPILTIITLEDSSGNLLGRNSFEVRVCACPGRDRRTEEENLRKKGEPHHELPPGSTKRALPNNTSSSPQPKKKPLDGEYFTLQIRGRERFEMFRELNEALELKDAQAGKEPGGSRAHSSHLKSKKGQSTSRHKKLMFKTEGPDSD

For `CC(=O)Nc1cc([As](=O)(O)O)ccc1O`, the call in assay [1], in [2], in assay [3], in assay [4], in assay [5] and in assay [6] was inactive. Further, in assay [7], the outcome was inactive.
For `CC(C)(O)[C@@H]1[C@H]2OC(=O)[C@@H]1[C@]1(O)C[C@H]3O[C@]34C(=O)O[C@H]2[C@]14C` (tested in a mixture with another compound), the outcome in assay [1], in assay [2], in assay [3], in assay [4], in assay [5] and in [6] was inactive. The outcome in assay [7] was inactive.
Take `BrCCc1ccccc1`: the outcome in assay [1], in assay [2], in assay [3], in assay [4], in assay [5] and in assay [8] was inactive.
Consider `C[C@]12C[C@H]3S[C@H]3C[C@@H]1CC[C@@H]1[C@@H]2CC[C@]2(C)[C@@H](O)CC[C@@H]12`, for which the call in assay [1], in [2], in assay [3], in assay [4], in assay [5] and in assay [8] was inactive.
As for `ClC(Cl)(Cl)Cl`, the molecule was called inactive in assay [1], in assay [2], in assay [3], in [4], in assay [5] and in assay [6]. The outcome in assay [7] was inactive.
Regarding `Nc1ccccc1C(=O)OCC=Cc1ccccc1`, the AC50 in assay [1] was 66.3 µM (active). Besides, the outcome in [2], in [3], in assay [4], in [5] and in [7] was inactive.
For `CC(C)CC(C)N` (stereo unspecified), the call in assay [1], in assay [2], in assay [3], in [4], in [5] and in assay [6] was inactive. In addition, the result in assay [7] was inactive.
As to `C[C@]12CCC(=O)C[C@@H]1CC[C@@H]1[C@@H]2CC[C@@]2(C)[C@H]1CC[C@]2(C)O`, the result in [1], in assay [2], in assay [3], in assay [4], in [5] and in assay [8] was inactive. Besides, the outcome in [7] was inactive.
As to `CCCCCCCCCCCCCCCCCCn1cc[n+](C)c1`, the call in assay [1], in assay [3], in [4], in assay [5], in assay [6] and in assay [7] was inactive. Also, in assay [2], the AC50 was 8.42 µM (active).
Regarding `CCCCCc1cc(O)c2c(c1)OC(C)(C)[C@@H]1CCC(C)=C[C@@H]21`, the AC50 is 24.4 µM (active) in assay [1]; 41.7 µM (active) in [2]; 23.4 µM (active) in [3]; 40.4 µM (active) in [4]; 21.4 µM (active) in assay [5]; 32.8 µM (active) in assay [8]. The AC50 in [7] is 40 µM (active).
Regarding `O=c1c2ccccc2[se]n1-c1ccccc1`, the molecule was called inactive in [1], in assay [2], in assay [3], in assay [4], in assay [5] and in assay [6]. For the same molecule, the result in assay [7] was inactive.
Take `COc1cccc2c1cc([N+](=O)[O-])c1c(C(=O)O)cc3c(c12)OCO3`: the call in assay [1], in assay [5], in [9] and in assay [10] was inactive. For the same molecule, the AC50 is 1.75 µM (active) in [2]; 79.8 µM (active) in [3]; 6.78 µM (active) in [4]; 13.2 µM (active) in assay [6]; 3.74 µM (active) in [7].
For `Clc1ccc([C@@H]2C[C@H]3CC[C@@H]2N3)cn1`, the call in assay [1], in assay [2], in [3], in [4], in [5] and in assay [7] was inactive.
Consider `N#CCCSCCC#N`, for which the molecule was called inactive in [1], in [2], in [3], in assay [4], in assay [5] and in assay [6]. Besides, in assay [7], the result was inactive.
